This passage reports inhibition results from ChEMBL document CHEMBL1961873, “Compounds: GSK PKIS; Assays: Nanosyn kinase panel” (2012).

The target of test [1] is T1, Muscle, skeletal receptor tyrosine-protein kinase (Homo sapiens) (UniProt O15146).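 Further: reported value is the mean percent inhibition of MuSK kinase.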
T1 sequence (whole entry): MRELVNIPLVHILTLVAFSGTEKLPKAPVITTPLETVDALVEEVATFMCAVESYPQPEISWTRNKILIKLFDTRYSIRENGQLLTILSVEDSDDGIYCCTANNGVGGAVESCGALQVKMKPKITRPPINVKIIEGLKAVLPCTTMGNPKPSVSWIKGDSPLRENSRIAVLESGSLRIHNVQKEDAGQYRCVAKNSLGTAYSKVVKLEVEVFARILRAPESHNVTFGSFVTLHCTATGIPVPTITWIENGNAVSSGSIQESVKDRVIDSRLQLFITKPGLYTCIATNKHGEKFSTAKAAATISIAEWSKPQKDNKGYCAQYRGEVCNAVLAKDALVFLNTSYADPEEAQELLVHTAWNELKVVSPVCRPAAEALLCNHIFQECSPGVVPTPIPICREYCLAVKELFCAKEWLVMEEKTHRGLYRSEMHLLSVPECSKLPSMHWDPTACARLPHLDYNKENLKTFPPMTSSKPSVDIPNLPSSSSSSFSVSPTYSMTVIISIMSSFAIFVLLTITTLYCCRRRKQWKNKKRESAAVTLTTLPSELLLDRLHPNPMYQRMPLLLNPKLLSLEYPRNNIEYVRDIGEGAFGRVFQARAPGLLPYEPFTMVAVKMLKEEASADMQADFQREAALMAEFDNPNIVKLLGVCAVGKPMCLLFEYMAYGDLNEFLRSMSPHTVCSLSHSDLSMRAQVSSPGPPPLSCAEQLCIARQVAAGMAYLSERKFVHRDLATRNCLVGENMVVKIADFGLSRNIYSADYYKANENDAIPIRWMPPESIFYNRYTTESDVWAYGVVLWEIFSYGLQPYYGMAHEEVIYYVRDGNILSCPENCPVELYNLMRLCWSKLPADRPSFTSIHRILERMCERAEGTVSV
Conditions: at 1 µM.

Test [2] concerns the target Platelet-derived growth factor receptor alpha (Homo sapiens) (UniProt P16234). Conditions: at 0.1 µM.
For test [3] the target is unchanged. Conditions: at 1 µM.
Test [4] has as its system Platelet-derived growth factor receptor alpha (Homo sapiens), P16234 [D842V]. Conditions: at 0.1 µM.
The test system is the same in test [5]. Conditions: at 1 µM.
Test [6] concerns Platelet-derived growth factor receptor alpha (Homo sapiens), P16234 [T674I]. Conditions: at 0.1 µM.
For test [7] the test system is unchanged. Conditions: at 1 µM.
Test [8] deals with Platelet-derived growth factor receptor alpha (Homo sapiens), P16234 [V561D]. Conditions: at 0.1 µM.
For test [9] the test system is unchanged. Conditions: at 1 µM.
The target of test [10] is Platelet-derived growth factor receptor beta (Homo sapiens) (UniProt P09619). Conditions: at 0.1 µM.
Sequence of Platelet-derived growth factor receptor beta (Homo sapiens) (P09619 whole entry): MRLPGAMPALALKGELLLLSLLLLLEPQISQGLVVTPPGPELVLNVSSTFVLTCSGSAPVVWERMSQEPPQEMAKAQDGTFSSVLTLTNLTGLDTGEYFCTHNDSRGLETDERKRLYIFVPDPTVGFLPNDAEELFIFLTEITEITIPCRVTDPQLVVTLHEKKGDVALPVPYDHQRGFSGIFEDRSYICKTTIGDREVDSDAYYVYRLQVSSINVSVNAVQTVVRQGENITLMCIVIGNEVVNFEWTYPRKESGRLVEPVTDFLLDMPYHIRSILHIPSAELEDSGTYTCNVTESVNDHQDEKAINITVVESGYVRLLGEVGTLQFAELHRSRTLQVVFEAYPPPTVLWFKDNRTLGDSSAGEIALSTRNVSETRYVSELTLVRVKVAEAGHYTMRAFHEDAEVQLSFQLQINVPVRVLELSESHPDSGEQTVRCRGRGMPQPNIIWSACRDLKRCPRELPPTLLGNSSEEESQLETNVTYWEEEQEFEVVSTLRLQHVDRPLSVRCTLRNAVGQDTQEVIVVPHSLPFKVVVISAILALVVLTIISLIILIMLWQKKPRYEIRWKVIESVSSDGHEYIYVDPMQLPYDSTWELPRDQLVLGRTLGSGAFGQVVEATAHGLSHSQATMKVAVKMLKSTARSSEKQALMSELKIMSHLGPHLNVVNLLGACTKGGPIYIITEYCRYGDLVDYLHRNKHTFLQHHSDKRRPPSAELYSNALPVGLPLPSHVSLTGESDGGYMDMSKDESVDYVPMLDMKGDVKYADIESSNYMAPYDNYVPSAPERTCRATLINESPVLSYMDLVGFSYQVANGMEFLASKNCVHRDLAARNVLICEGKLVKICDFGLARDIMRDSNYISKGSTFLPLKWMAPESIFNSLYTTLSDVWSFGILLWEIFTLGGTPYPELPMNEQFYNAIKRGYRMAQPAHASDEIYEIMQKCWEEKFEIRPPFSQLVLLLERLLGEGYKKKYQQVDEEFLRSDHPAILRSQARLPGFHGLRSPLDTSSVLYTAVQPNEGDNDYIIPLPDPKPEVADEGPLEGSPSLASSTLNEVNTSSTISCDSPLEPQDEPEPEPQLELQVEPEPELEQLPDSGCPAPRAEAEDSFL
Test [11] shares this target. Conditions: at 1 µM.
Test [12] addresses Tyrosine-protein kinase FRK (Homo sapiens) (UniProt P42685). Conditions: at 0.1 µM.
For test [13] the target is unchanged. Conditions: at 1 µM.
In test [14] the target is Protein-tyrosine kinase 2-beta (Homo sapiens) (UniProt Q14289). Conditions: at 0.1 µM.
Sequence of Protein-tyrosine kinase 2-beta (Homo sapiens) (Q14289 whole entry, looked up): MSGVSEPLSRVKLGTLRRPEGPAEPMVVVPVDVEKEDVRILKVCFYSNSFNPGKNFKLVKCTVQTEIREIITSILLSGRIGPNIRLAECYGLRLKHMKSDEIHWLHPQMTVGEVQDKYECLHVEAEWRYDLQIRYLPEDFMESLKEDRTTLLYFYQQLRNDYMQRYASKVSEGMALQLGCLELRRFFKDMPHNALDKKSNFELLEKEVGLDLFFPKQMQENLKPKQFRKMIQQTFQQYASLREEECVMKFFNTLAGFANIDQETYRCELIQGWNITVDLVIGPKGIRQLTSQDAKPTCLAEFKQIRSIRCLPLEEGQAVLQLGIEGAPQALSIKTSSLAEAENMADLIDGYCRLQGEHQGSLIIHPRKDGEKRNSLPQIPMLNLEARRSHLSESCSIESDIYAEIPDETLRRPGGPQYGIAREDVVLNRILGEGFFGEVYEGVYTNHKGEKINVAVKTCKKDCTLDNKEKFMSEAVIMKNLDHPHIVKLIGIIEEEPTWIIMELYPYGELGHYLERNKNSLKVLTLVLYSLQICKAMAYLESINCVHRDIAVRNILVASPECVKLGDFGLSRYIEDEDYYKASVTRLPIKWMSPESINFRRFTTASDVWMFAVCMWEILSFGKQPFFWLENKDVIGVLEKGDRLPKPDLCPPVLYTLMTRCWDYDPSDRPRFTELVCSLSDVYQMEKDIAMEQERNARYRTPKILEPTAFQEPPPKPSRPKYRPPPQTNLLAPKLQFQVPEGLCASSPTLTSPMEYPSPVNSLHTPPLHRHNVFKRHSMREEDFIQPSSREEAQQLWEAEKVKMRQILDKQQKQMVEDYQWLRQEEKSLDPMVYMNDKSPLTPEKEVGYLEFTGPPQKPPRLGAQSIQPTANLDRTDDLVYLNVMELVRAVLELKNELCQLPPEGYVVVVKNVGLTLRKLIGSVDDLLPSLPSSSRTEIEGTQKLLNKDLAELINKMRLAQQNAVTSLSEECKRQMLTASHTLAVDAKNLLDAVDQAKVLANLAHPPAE
Test [15] has the same target. Conditions: at 1 µM.
Test [16] concerns the target Proto-oncogene tyrosine-protein kinase receptor Ret (Homo sapiens) (UniProt P07949). Conditions: at 0.1 µM.
The target is the same in test [17]. Conditions: at 1 µM.
The subject of test [18] is Proto-oncogene tyrosine-protein kinase receptor Ret (Homo sapiens), P07949 [V804L]. Conditions: at 0.1 µM.
Test [19] shares this test system. Conditions: at 1 µM.
Test [20] concerns Proto-oncogene tyrosine-protein kinase receptor Ret (Homo sapiens), P07949 [Y791F]. Conditions: at 0.1 µM.
Sequence of Proto-oncogene tyrosine-protein kinase receptor Ret (Homo sapiens), P07949 [Y791F] (P07949 whole entry Y791F): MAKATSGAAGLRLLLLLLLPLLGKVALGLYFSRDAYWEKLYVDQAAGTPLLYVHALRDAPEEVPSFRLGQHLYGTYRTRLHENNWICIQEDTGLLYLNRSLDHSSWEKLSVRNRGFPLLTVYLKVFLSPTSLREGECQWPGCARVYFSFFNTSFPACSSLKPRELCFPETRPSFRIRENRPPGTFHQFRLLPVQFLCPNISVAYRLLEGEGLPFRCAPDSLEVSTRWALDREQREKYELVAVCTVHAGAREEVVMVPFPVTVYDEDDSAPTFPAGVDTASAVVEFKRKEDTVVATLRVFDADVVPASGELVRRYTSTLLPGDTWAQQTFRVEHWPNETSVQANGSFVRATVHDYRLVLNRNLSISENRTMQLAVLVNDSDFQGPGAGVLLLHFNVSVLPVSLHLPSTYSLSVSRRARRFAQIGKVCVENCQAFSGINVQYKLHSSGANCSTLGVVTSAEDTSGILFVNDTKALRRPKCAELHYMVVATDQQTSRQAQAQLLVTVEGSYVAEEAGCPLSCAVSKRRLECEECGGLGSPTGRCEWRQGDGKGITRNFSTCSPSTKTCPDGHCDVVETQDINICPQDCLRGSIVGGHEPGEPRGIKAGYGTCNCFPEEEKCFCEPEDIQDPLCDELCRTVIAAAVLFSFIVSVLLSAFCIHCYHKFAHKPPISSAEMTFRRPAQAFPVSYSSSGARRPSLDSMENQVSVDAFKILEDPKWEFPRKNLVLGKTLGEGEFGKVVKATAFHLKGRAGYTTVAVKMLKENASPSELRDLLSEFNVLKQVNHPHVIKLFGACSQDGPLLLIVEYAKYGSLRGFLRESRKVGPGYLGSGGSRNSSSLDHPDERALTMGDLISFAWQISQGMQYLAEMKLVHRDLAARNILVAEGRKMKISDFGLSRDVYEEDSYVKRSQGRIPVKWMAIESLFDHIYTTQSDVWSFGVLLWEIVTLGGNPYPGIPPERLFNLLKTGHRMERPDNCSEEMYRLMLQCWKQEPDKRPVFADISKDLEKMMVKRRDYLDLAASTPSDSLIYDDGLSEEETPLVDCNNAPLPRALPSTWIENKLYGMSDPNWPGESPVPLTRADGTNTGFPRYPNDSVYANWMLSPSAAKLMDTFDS

“And” between values parts separate entries of the source, which are not always exact repeats. Equal values may be shown once.

Sequence of Proto-oncogene tyrosine-protein kinase receptor Ret (Homo sapiens), P07949 [V804L] (P07949 whole entry V804L): as the sequence (P07949 whole entry Y791F) above, with F791Y, V804L counted along it
Sequence of Tyrosine-protein kinase FRK (Homo sapiens) (P42685 whole entry): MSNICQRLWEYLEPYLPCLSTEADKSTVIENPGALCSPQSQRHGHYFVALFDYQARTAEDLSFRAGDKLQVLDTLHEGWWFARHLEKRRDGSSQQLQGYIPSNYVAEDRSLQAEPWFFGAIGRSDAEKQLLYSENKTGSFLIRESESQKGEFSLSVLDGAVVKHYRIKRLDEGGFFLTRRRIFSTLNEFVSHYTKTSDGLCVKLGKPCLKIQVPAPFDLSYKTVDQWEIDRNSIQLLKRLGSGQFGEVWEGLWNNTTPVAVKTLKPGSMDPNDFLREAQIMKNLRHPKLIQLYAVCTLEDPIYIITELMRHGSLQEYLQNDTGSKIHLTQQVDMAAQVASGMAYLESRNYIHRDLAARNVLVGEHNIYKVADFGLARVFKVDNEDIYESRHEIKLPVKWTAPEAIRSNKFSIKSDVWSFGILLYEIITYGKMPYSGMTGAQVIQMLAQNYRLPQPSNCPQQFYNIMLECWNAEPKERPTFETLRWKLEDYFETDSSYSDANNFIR

For the compound `CNC(=O)c1sc(-n2cnc3cc(OC)c(OC)cc32)cc1OCc1ccccc1C(F)(F)F`, the inhibition in test [1] was determined as 2.82%; in test [2] it was 17.2%; in test [3], 59.7%; in test [4], 3.81%; in test [5] it was 28%; in [6], 4.17%. For the same compound, the inhibition amounted to 9.43% in [7]; 7.81% in test [8]; 44.8% in test [9]; 9.81% in [10]; 44.2% in test [11]; 1.48% in test [12]. The inhibition in test [13] was 3.75%; in [14], -3.85%; in test [15], 0.13%; in test [16] it was 1.78%; in test [17] it was 9.67%; in [18], 6.14%. Also, the values for the inhibition in [19] and in test [20] were 11.4% and 8.02%, respectively.
Consider `NS(=O)(=O)c1ccc(N/N=C2\C(=O)Nc3cccc(CCc4ccncc4)c32)cc1`, for which the inhibition in test [1] stood at 24.2%; in test [2] it was 33.5%; in test [3], 60.7%; in test [4] it was 16.9%; in test [5], 58.5%; in test [6], 6.75%. Further, the inhibition was 34.6% in test [7]; 26.3% in test [8]; 72.3% in test [9]; 29.6% in test [10]; 58.5% in test [11]; -0.74% in test [12]. Besides, the inhibition is -0.31% in [13]; 4.23% in [14]; 20.1% in test [15]; 21.6% in [16]; 43.4% in test [17]; 38.5% in test [18]. Besides, the results for the inhibition in test [19] and in test [20] were 43.6% and 18.8%, respectively.
Regarding `COc1ccc2ncn(-c3cc(O[C@H](C)c4ccccc4C(F)(F)F)c(C(N)=O)s3)c2c1`, the inhibition in [1] stood at 22.4%; in test [2], 8.31%; in test [3], 35.4%; in [4], 4.46%; in test [5], 24.9%; in test [6], 0.36%. The inhibition is 9.23% in test [7]; 5.47% in test [8]; 26.1% in test [9]; 6.65% in test [10]; 37.5% in test [11]; -0.74% in [12]. For the same compound, the inhibition is 1.39% in [13]; -4.13% in test [14]; -9.62% in test [15]; 1.52% in test [16]; 4.27% in test [17]; 3.57% in test [18]. In addition, the figures for the inhibition in test [19] and in test [20] were 3.91% and 2.46%, respectively.
With `CCn1c(-c2nonc2N)nc2cncc(C(=O)NCCNC)c21`, the inhibition in test [1] is -0.23%; in test [2], 5.61%; in [3], 14.2%; in [4] it was 4.53%; in [5] it was 7.01%; in test [6], 3.41%. The inhibition in test [7] is 11.4%; in test [8], 3.13%; in test [9], 5.82%; in test [10], 16.2%; in [11] it was 12.4%; in test [12], 3.22%. Moreover, the inhibition in test [13] worked out at 3.52%; in test [14] it was 4.6%; in [15] it was 8.62%; in test [16] it was 6.45%; in [17], 7.16%; in [18], 4.21%. Moreover, the inhibition worked out at 17.1% in test [19] and 7.45% in test [20].
Take `CS(=O)(=O)Nc1ccc(-c2ccc3c(NC(=O)C4CC4)n[nH]c3c2)cc1`: the inhibition in [1] is 7.76%; in [2], 12.9%; in test [3], 28.5%; in test [4], 3.79%; in test [5] it was 10.3%; in test [6], 4.77%. The inhibition in test [7] came out at 4.09%; in test [8] it was 5.95%; in test [9] it was 26.5%; in test [10], 3.96%; in test [11] it was 8.42%; in [12], 1.21%. Besides, the inhibition came out at 1.03% in test [13]; 9.87% in test [14]; 8.59% in test [15]; 3.92% in [16]; 6.93% in [17]; 4.24% in test [18]. Besides, the inhibition in test [19] worked out at 8.77%; in [20] it was 6.88%.
In the case of `Nc1nonc1-c1nc2cnccc2n1C1CC1`, the inhibition is 8.16% and 1.56% in [1]; 15.3% and 5.54% in test [2]; 18.8% and 15.6% in test [3]; 4.39% and 4.32% in [4]; 16.4% and 18.7% in test [5]; 6.49% and 5.23% in test [6]. Also, the inhibition in test [7] is 20.2% and 20.4%; in test [8], 4.47% and 2.61%; in [9], 14% and 12.1%; in test [10] it was 10.2% and 2.99%; in [11] it was 26.9% and 22.4%; in test [12] it was 3.06% and 1.01%. The inhibition in [13] is 1.87% and 3.49%; in [14] it was 9.52% and 11.2%; in [15], 8.23% and 11.7%; in [16] it was 4.13% and 4.16%; in test [17] it was 10.6% and 0.77%; in test [18] it was 4.79% and 3.57%. Further, the inhibition in test [19] is 9.45% and 6.56%; in test [20], 6.44% and 5.27%.
Turning to `O=C(Nc1n[nH]c2nnc(-c3cccnc3)cc12)C1CC1`, the inhibition in test [1] was -0.99%; in test [2], -0.04%; in [3] it was 5.88%; in test [4], 2.16%; in [5], 2.26%; in test [6], 1.36%. For the same compound, the inhibition was 6.43% in test [7]; 1.61% in test [8]; 3.69% in test [9]; 1.07% in test [10]; 4.59% in [11]; -0.62% in [12]. The inhibition in test [13] was -0.08%; in [14] it was 1.2%; in test [15], 1.77%; in test [16], -1.02%; in [17] it was 1.55%; in [18] it was 0.89%. The inhibition in test [19] was found to be 1.74%; in test [20], 1.5%.
